# According to PubChem BioAssay (NCATS):
# Records with an inconclusive call do not appear. Entries that show only a call come without a potency. Calls of active or inactive are those of the source. Calls follow the shape of the full dose curve.
# Experiments:
# [1] = Primary qHTS for Huh7 cytotoxicity: counterscreen for inhibitors of MERS-S pseudotyped particle cell entry (AID 1479147)
# [2] = Primary qHTS for inhibitors of MERS-S pseudo-typed particle cell entry (AID 1479149); also: nearly all actives have a fitted effect of over 60% in size
# [3] = Primary qHTS for Vero E6 cytotoxicity: counterscreen for inhibitors of SARS-S pseudo-typed particle cell entry (AID 1479150)
# [4] = Primary qHTS for inhibitors of SARS-S pseudo-typed particle cell entry (AID 1479145); also: nearly all actives have a fitted effect of over 45% in size
# [5] = Confirmatory qHTS for VERO E6 Cytotoxicity Assay: Counterscreen for SARS-CoV-2 CPE Assay (AID 1508605); also: nearly all actives have a fitted effect of over 60% in size
# Potency is read from the fitted curve at half-maximal effect.
structure (smiles),measurement,setting,value
O=C(OCC(O)CO)c1ccccc1Nc1ccnc2c(C(F)(F)F)cccc12 (stereo not given),Potency,[1],inactive
same,Potency,[2],inactive
same,Potency,[3],inactive
CC(=O)OCC(=O)NCCCOc1cccc(CN2CCCCC2)c1,Potency,[1],inactive
same,Potency,[2],inactive
same,Potency,[3],inactive
CCOC(=O)C1=C[C@]2(CC)CCCN3CCc4c(n1c1ccccc41)[C@@H]32,Potency,[4],inactive
same,Potency,[1],inactive
same,Potency,[3],inactive
CC(C)=CCC/C(C)=C/CC/C(C)=C/C(=O)OCC(=O)[C@@]1(O)CC[C@H]2[C@@H]3CCC4=CC(=O)C=C[C@]4(C)[C@H]3[C@@H](O)C[C@@]21C,Potency,[4],inactive
same,Potency,[3],inactive
C1CCC(C(CC2CCCCN2)C2CCCCC2)CC1 (stereo not given),Potency,[4],25.1 µM (active)
same,Potency,[2],10 µM (active)
CCCCOc1cc(C(=O)OCCN(CC)CC)ccc1N,Potency,[4],inactive
same,Potency,[3],inactive
OCc1cc(C(O)CNCCCCCCOCCCCc2ccccc2)ccc1O (stereo not given),Potency,[4],inactive
same,Potency,[3],inactive
Oc1c(I)cc(Cl)c2cccnc12,Potency,[4],inactive
same,Potency,[3],inactive
same,Potency,[5],3.16 µM (active)
COc1ccc(-c2nc3ccc(C4=NNC(=O)CC4C)cc3[nH]2)cc1 (stereo not given),Potency,[4],inactive
same,Potency,[2],inactive
same,Potency,[3],inactive
Oc1c(Cl)cc(Cl)cc1Sc1cc(Cl)cc(Cl)c1O,Potency,[1],inactive
COc1ccc(CCN(C)CCCC(C#N)(c2cc(OC)c(OC)c(OC)c2)C(C)C)cc1OC (stereo not given),Potency,[1],inactive
same,Potency,[2],inactive
O=C(O)c1cccc(-c2noc(-c3ccccc3F)n2)c1,Potency,[4],inactive
same,Potency,[2],inactive
CN(C)c1ccc(C(=C2C=CC(=[N+](C)C)C=C2)c2ccc(N(C)C)cc2)cc1,Potency,[4],1 µM (active)
same,Potency,[2],1.12 µM (active)
CCCCOc1cc(C(=O)NCCN(CC)CC)c2ccccc2n1,Potency,[4],14.1 µM (active)
same,Potency,[3],inactive
same,Potency,[5],inactive
CCCCCCc1ccc(O)cc1O,Potency,[4],inactive
same,Potency,[2],0.891 µM (active)
same,Potency,[3],inactive
O=C(Nc1ccc([N+](=O)[O-])cc1Cl)c1cc(Cl)ccc1O,Potency,[4],0.501 µM (active)
same,Potency,[2],2 µM (active)
same,Potency,[3],1.58 µM (active)
CC(C)N=C(N)/N=C(\N)Nc1ccc(Cl)cc1,Potency,[1],inactive
same,Potency,[2],inactive
CNC[C@H](O)c1ccc(O)c(O)c1,Potency,[4],inactive
same,Potency,[2],inactive
same,Potency,[3],inactive
N/C(=N\N=C\c1ccc(Cl)cc1)N/N=C/c1ccc(Cl)cc1,Potency,[1],inactive
same,Potency,[2],inactive
CCCCCCCCCCCCOCCOCCOCCOCCOCCOCCOCCOCCOCCO,Potency,[1],inactive
same,Potency,[2],8.91 µM (active)
CC(=O)Oc1ccc(C2(c3ccc(OC(C)=O)cc3)Oc3ccccc3NC2=O)cc1,Potency,[1],inactive
same,Potency,[2],inactive
Oc1ccc(O)cc1,Potency,[4],inactive
same,Potency,[3],inactive
C#C[C@]1(O)CC[C@H]2[C@@H]3CCc4cc(O)ccc4[C@H]3CC[C@@]21C,Potency,[4],inactive
same,Potency,[3],inactive
CN1CCCC(CC2c3ccccc3Sc3ccccc32)C1 (stereo not given),Potency,[4],20 µM (active)
same,Potency,[3],inactive
CC1=C(C(=O)OC(C)C)C(c2cccc([N+](=O)[O-])c2)C(C(=O)OC2CN(C(c3ccccc3)c3ccccc3)C2)=C(N)N1 (stereo not given),Potency,[1],inactive
same,Potency,[2],inactive
Oc1ccc(Cl)cc1Cc1cc(Cl)ccc1O,Potency,[1],inactive
Clc1ccccc1C(c1ccccc1)(c1ccccc1)n1ccnc1,Potency,[1],inactive
NC(=O)c1ncn([C@@H]2O[C@H](CO)[C@@H](O)[C@H]2O)c1N,Potency,[4],inactive
same,Potency,[1],inactive
same,Potency,[3],inactive
N=C(N)c1ccc(OCCCOc2ccc(C(=N)N)cc2)cc1,Potency,[1],inactive
CN(C)c1ccc(C(=C2C=CC(=[N+](C)C)C=C2)c2ccccc2)cc1,Potency,[4],2.24 µM (active)
same,Potency,[2],0.891 µM (active)
OC[C@H]1O[C@@H](n2cnc3c(=S)nc[nH]c32)[C@H](O)[C@@H]1O,Potency,[4],inactive
same,Potency,[2],inactive
CCN(CCCc1ccccc1)CCCc1ccccc1,Potency,[4],inactive
same,Potency,[1],inactive
same,Potency,[3],inactive
C[n+]1cc2c3c(ccc2c2ccc4cc5c(cc4c21)OCO5)OCO3,Potency,[1],8.91 µM (active)
O=C(OCC(O)CO)c1ccccc1Nc1ccnc2cc(Cl)ccc12 (stereo not given),Potency,[1],inactive
same,Potency,[2],inactive
same,Potency,[3],inactive
CC[N+](CC)(CC(=O)Nc1c(C)cccc1C)Cc1ccccc1,Potency,[1],inactive
same,Potency,[2],inactive
same,Potency,[3],inactive
COc1ccnc2c1CCCCC2S(=O)c1nc2ccccc2[nH]1 (stereo not given),Potency,[1],inactive
same,Potency,[2],inactive
same,Potency,[3],inactive
C(=C\c1ccccc1)/CN1CCN(C(c2ccccc2)c2ccccc2)CC1,Potency,[1],inactive
same,Potency,[2],inactive
same,Potency,[3],inactive
O=c1[nH]c(=O)c2[nH]c(=O)[nH]c2[nH]1,outcome,[1],inactive [at 11.4 µM]
same,outcome,[2],inactive [at 11.4 µM]
same,outcome,[3],inactive [at 11.4 µM]
O=C1O[C@H]([C@@H](O)CO)C(O)=C1O,Potency,[1],inactive
same,Potency,[2],inactive
same,Potency,[3],inactive
Nc1ccn([C@H]2CC[C@@H](CO)O2)c(=O)n1,Potency,[1],inactive
same,Potency,[2],inactive
same,Potency,[3],inactive
O=C(NC1CCN(CCc2c[nH]c3ccccc23)CC1)c1ccccc1,Potency,[1],inactive
same,Potency,[2],inactive
same,Potency,[3],inactive
Cn1cc(C(=O)[C@@H]2CCc3nc[nH]c3C2)c2ccccc21,Potency,[1],inactive
same,Potency,[2],inactive
same,Potency,[3],inactive
C1CCN2C[C@@H]3C[C@@H](CN4CCCC[C@@H]34)[C@H]2C1,Potency,[1],inactive
same,Potency,[2],inactive
same,Potency,[3],inactive
CN(Cc1cc(Br)cc(Br)c1N)C1CCCCC1,Potency,[1],inactive
same,Potency,[2],inactive
same,Potency,[3],inactive
CCN(CC)CCOC(=O)C(Cc1cccc2ccccc12)CC1CCCO1 (stereo not given),Potency,[1],inactive
same,Potency,[2],inactive
same,Potency,[3],inactive
COC(=O)C1=C(C)NC(C)=C(C(=O)OC)C1c1ccccc1[N+](=O)[O-],Potency,[1],inactive
same,Potency,[2],inactive
same,Potency,[3],inactive
Cc1c(-c2ccccc2)oc2c(C(=O)OCCN3CCCCC3)cccc2c1=O,Potency,[1],inactive
same,Potency,[2],inactive
same,Potency,[3],inactive
CCOC(=O)c1ccc(OC(=O)CCCCCN=C(N)N)cc1,Potency,[1],inactive
same,Potency,[2],inactive
same,Potency,[3],inactive
CCOC(=O)[C@H](CCc1ccccc1)N[C@@H](C)C(=O)N(CC(=O)O)C1Cc2ccccc2C1,Potency,[1],inactive
same,Potency,[2],inactive
same,Potency,[3],inactive
OCc1ccccc1O,Potency,[1],inactive
same,Potency,[2],inactive
same,Potency,[3],inactive
CC(=O)Nc1ccc(S(=O)(=O)Nc2ccc([N+](=O)[O-])cc2)cc1,Potency,[1],inactive
same,Potency,[2],inactive
same,Potency,[3],inactive
CN1CCC(=C2c3ccccc3CC(=O)c3sccc32)CC1,Potency,[1],inactive
same,Potency,[2],inactive
same,Potency,[3],inactive
O=C1CC2(CCCC2)CC(=O)N1CCCCN1CCN(c2ncccn2)CC1,Potency,[1],inactive
same,Potency,[2],inactive
same,Potency,[3],inactive
O=C(OCc1ccccc1)c1ccc(O)cc1,Potency,[1],inactive
same,Potency,[2],inactive
same,Potency,[3],inactive
Cc1ncc(COP(=O)(O)O)c(C=O)c1O,Potency,[1],inactive
same,Potency,[2],inactive
same,Potency,[3],inactive
C/C=C/C(=O)N(CC)c1ccccc1C,Potency,[1],inactive
same,Potency,[2],inactive
same,Potency,[3],inactive
CN(C)CCCOC1(Cc2ccccc2)CCCCCC1,Potency,[1],inactive
same,Potency,[2],inactive
same,Potency,[3],inactive
CCOc1ccc(C(=O)OCCN(CC)CC)cc1,Potency,[1],inactive
same,Potency,[2],inactive
same,Potency,[3],inactive
CN1CCN(C2=Nc3ccccc3Sc3ccc(Cl)cc32)CC1,Potency,[1],inactive
same,Potency,[2],inactive
same,Potency,[3],inactive
C[C@H](O)C(=O)Nc1c(I)c(C(=O)NC(CO)CO)c(I)c(C(=O)NC(CO)CO)c1I,Potency,[1],inactive
same,Potency,[2],inactive
same,Potency,[3],inactive
O=C1OC(c2ccc(O)cc2)(c2ccc(O)cc2)c2ccccc21,Potency,[1],inactive
same,Potency,[2],inactive
same,Potency,[3],inactive
CCOC(=O)c1cc(=O)c2c(OCC(COc3cccc4oc(C(=O)OCC)cc(=O)c34)OC(=O)[C@@H](N)CCCCN)cccc2o1,Potency,[1],inactive
same,Potency,[2],inactive
same,Potency,[3],inactive
O=c1[nH]c(=O)n([C@H]2C[C@H](O)[C@@H](CO)O2)cc1C(F)(F)F,Potency,[1],inactive
same,Potency,[2],10 µM (active)
same,Potency,[3],inactive
COC1=C(OC)C(=O)C(CCCCCCCCCCO)=C(C)C1=O,Potency,[1],inactive
same,Potency,[2],inactive
same,Potency,[3],inactive
CN1CCN(c2c(F)cc3c(=O)c(C(=O)O)cn(CCF)c3c2F)CC1,Potency,[1],inactive
same,Potency,[2],inactive
same,Potency,[3],inactive
CN(C)CCN(Cc1ccccc1)c1ccccn1,Potency,[1],inactive
same,Potency,[2],inactive
same,Potency,[3],inactive
CCN(CC)C(=O)Nc1ccc(OCC(O)CNC(C)(C)C)c(C(C)=O)c1 (stereo not given),Potency,[1],inactive
same,Potency,[2],inactive
same,Potency,[3],inactive
CC1CC(=O)NN=C1c1ccc(NCC(C)(C)NCC(O)COc2cc(Cl)ccc2C#N)cc1 (stereo not given),Potency,[1],inactive
same,Potency,[2],inactive
same,Potency,[3],inactive
Cc1nnc2n1-c1sc(CCc3ccc(CC(C)C)cc3)cc1C(c1ccccc1Cl)=NC2C (stereo not given),Potency,[1],inactive
same,Potency,[2],20 µM (active)
same,Potency,[3],inactive
C#CC1(O)CC[C@H]2[C@@H]3CCC4=CCCC[C@@H]4[C@H]3CC[C@@]21C (stereo not given in full),Potency,[1],inactive
same,Potency,[2],inactive
same,Potency,[3],inactive
CN(C)CCC(c1ccccc1)c1ccccn1 (stereo not given),Potency,[1],inactive
same,Potency,[2],inactive
same,Potency,[3],inactive
C[C@@H](C1=C(CCN(C)C)Cc2ccccc21)c1ccccn1,Potency,[1],inactive
same,Potency,[2],inactive
same,Potency,[3],inactive
CCOC(=O)[C@H](CCc1ccccc1)N[C@@H](C)C(=O)N1C(=O)N(C)C[C@H]1C(=O)O,Potency,[1],inactive
same,Potency,[2],inactive
same,Potency,[3],inactive
NS(=O)(=O)c1cc(C(=O)O)c(NCc2ccco2)cc1Cl,Potency,[1],inactive
same,Potency,[2],inactive
same,Potency,[3],inactive
CCOC(=O)OC(C)OC1=C(C(=O)Nc2ccccn2)N(C)S(=O)(=O)c2ccccc21 (stereo not given),Potency,[1],inactive
same,Potency,[2],inactive
same,Potency,[3],inactive
CCOc1ccc(Cc2nccc3cc(OCC)c(OCC)cc23)cc1OCC,Potency,[1],12.6 µM (active)
same,Potency,[2],3.55 µM (active)
same,Potency,[3],17.8 µM (active)
CCCCNc1ccc(C(=O)OCCN(C)C)cc1,Potency,[1],inactive
same,Potency,[2],inactive
same,Potency,[3],inactive
O=S(=O)(c1cccc2cnccc12)N1CCCNCC1,Potency,[1],inactive
same,Potency,[2],inactive
same,Potency,[3],inactive
CCn1c(=O)c2c(nc(C=Cc3ccc(OC)c(OC)c3)n2C)n(CC)c1=O,Potency,[1],inactive
same,Potency,[2],inactive
same,Potency,[3],inactive
CN1CCC(=C2c3ccccc3CCc3cccnc32)CC1,Potency,[1],inactive
same,Potency,[2],inactive
same,Potency,[3],inactive
C=CCOc1cc(Cl)ccc1C(=O)NCCN(CC)CC,Potency,[1],inactive
same,Potency,[2],inactive
same,Potency,[3],inactive
CCc1oc2ccccc2c1C(=O)c1cc(Br)c(O)c(Br)c1,Potency,[1],inactive
same,Potency,[2],inactive
same,Potency,[3],inactive
O=c1oc2c(O)c(O)cc3c(=O)oc4c(O)c(O)cc1c4c23,Potency,[1],inactive
same,Potency,[2],inactive
same,Potency,[3],inactive
CCCC(=O)OC[C@@H](OC(=O)CCC)[C@@H](OC(=O)CCC)[C@H](Cn1c2nc(=O)[nH]c(=O)c-2nc2cc(C)c(C)cc21)OC(=O)CCC,Potency,[1],inactive
same,Potency,[2],inactive
same,Potency,[3],inactive
